The whole screen tested about 16,000 compounds, of which about 5,700 (36%) were called active. Inconclusive results (about 24%) are left out. Calls follow the shape of the dose curve; as a rule, active = well fitted curve in the direction sought with a large enough effect; inconclusive = small, poorly fitted or top-dose-only effect, or effect the other way; inactive = no such curve, though single readings can be large or run the other way. This is one part of the list.
% is scaled to controls: 0 for no effect and ±100 for the full control effect.

For the assay, the target named is Cytochrome P450 1A2 (Homo sapiens) (UniProt P05177). In words: Cytochrome panel assay with activity outcomes. To be noted: recombinant CYP, pro-luciferin dealkylation, luminescence, p450-cyp1a2; series mostly up to 57.1 µM.
Chain of Cytochrome P450 1A2 (Homo sapiens) (P05177 whole entry, looked up): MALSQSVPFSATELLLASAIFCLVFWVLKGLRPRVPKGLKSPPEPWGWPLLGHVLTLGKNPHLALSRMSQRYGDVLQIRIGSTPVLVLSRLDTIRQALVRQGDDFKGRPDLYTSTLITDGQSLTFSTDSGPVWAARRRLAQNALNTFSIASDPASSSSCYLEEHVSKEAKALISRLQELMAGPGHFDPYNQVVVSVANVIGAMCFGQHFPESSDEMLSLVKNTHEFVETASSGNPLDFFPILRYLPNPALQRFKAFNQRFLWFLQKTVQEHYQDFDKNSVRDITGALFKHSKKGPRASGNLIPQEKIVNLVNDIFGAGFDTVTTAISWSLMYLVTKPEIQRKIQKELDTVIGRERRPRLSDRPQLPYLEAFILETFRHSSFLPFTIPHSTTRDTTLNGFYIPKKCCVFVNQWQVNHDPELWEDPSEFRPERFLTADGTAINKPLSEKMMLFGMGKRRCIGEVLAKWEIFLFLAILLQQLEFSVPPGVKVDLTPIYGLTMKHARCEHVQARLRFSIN
For `Cc1c(NC(=O)/C=C/C(=O)O)cccc1[N+](=O)[O-]`, the AC50 result is “inactive”. Still for that read-out and setting: the same measure for `CCCCN=C1N/C(=C\c2ccco2)C(=O)N1c1ccccc1`: 2000 nM (active); for `O=c1c(-c2cccc(Cl)c2)nc2cncnc2n1Cc1ccccc1`: 1000 nM (active). The same measure, in the same setting: the same measure for `O=c1c(-c2ccccc2)nc2cncnc2n1Cc1ccccc1Cl`: 2000 nM (active). The same measure, in the same setting: the value for `O=c1c(-c2cccc(Cl)c2)nc2cncnc2n1Cc1ccccc1Cl` was 2000 nM (active); that for `O=c1c(-c2ccc(F)c(F)c2)nc2cncnc2n1Cc1ccccc1Cl` was 5010 nM (active). Consider `CCOC(=O)CCN1C(=O)[C@H]2[C@H]3[C@H](O)[C@H](O)C/C(=N/OC[C@@H](O)COCc4ccco4)[C@@H]3CC[C@@H]2C1=O`, for which the activity, negative = inhibition is -1.07% [at 11.4 µM] (inactive).

`COc1ccc(-n2c(=O)cnc3cnc(N(C)C)nc32)cc1`: the AC50 is 5010 nM (active). Regarding `CNC(=O)c1cc2c(cn1)[nH]c1ccccc12`, the concentration at half-maximal activity (AC50) is 50.1 nM (active). Still for that read-out and setting: the value for `O=C(c1ccccc1)c1ccc2nc(-c3ccc(NC(=O)c4ccccc4F)cc3)[nH]c2c1` was “inactive”. Same read-out and setting: the same measure for `CCOc1ccc(C(=O)CCC(=O)O)cc1`: “inactive”; for `O=C(CCN1CCN(CC(=O)Nc2ccccc2Cl)CC1)Nc1ccccc1F`: “inactive”.

On to `C/C(CCN1CCCc2nc(C)c(C)cc21)=N\OC[C@@H](C)[C@H](OCc1ccccc1)C(C)C`, for which the activity, negative = inhibition is -3.05% [at 11.4 µM] (inactive).

Turning to `Cc1cc(Cl)ccc1OC(C)C(=O)Nc1ccc(S(=O)(=O)Nc2cnc3ccccc3n2)cc1` (stereo unspecified), the AC50 entry was “inactive”. Still for that read-out and setting: the value for `Cc1ccc(S(=O)(=O)N(CCCN2CCCC2=O)Cc2cc3c(C)ccc(C)c3[nH]c2=O)cc1` was “inactive”; that for `CCc1nnc(NC(=O)C2CCN(C(=O)NC3CCCCC3)CC2)s1` was “inactive”; that for `Cc1nnsc1SC(C)C(=O)O` (stereo unspecified) was “inactive”. With `CCOC(=O)c1c(C)c(C)n2c1NC(=O)C2`, the AC50 was 2000 nM (active).

Turning to `CCOC(=O)N1CCN(C(=O)c2ccc(Cl)c(S(=O)(=O)N3CCOCC3)c2)CC1`, the concentration at half-maximal activity (AC50) is 6310 nM (active). Turning to `CCOC(=O)c1sc(=N)n(-c2ccc(OC)cc2)c1C`, the AC50 is 1260 nM (active). On to `C[C@@H]1/C=C\CC(=O)OC[C@H]2O[C@@H](C=C[C@@H]2O)[C@H](C)/C=C\CC(=O)OC1`, for which the activity, negative = inhibition was -3.64% [at 11.4 µM] (inactive). In the case of `COc1ccc(CCCO[C@@H](Cn2ccnc2)c2ccc(OC)cc2)cc1`, the AC50 is 15.8 nM (active).

On to `Cc1cccc2c1Oc1ccccc1[C@@H]2NC(=O)c1ccc([N+](=O)[O-])cc1`, for which the AC50 is 1000 nM (active). On the same count and under the same terms, the same measure for `CC(C)NC(=O)c1ccc(-c2cccc(C(F)(F)F)c2)o1`: 398 nM (active); for `CCCC(=O)Nc1nnc(CCN2CCCCC2)s1`: “inactive”; for `CN1CCN(CCCNC(=O)C2CCN(c3nnc(-n4cccc4)s3)CC2)CC1`: “inactive”.

For the compound `CC(=O)/C(=N\N=C(N)N)c1ccccc1`, the activity, negative = inhibition is -17.2% [at 2.29 µM] (inactive). For `COc1ccccc1C(=O)NN1C(=O)C2C3C=CC(O3)C2C1=O` (stereo unspecified), the AC50 entry is “inactive”.

For the compound `CC(=O)c1cnc2cc(C)nn2c1C`, the AC50 is 22400 nM (active). Regarding `COc1cc(/C=N/NC(=O)c2cccnc2)ccc1OC(=O)c1ccc2c(c1)OCO2`, the AC50 entry is “inactive”.

Turning to `COC(=O)N1CCC2(CC1)CN(c1cccc(-c3ccccc3)c1)C2`, the AC50 entry was “inactive”. For `COc1ccc(-n2c(=O)c(C)nc3cnc(N(C)C)nc32)cc1`, the AC50 was 6310 nM (active). In the case of `C[C@]12C=CC(=O)C=C1CC[C@@H]1[C@H]3C[C@@H](O)[C@](O)(C(=O)CO)[C@@]3(C)C[C@H](O)[C@]12F`, the activity, negative = inhibition was -1.86% [at 25.6 µM] (inactive).

As to `CCN=C(Nc1cccc(F)c1)SC1CC(=O)N(c2ccc(OC)cc2)C1=O` (stereo unspecified), the AC50 is 6310 nM (active). `CC(C)C(=O)N[C@@H]1CCCN1C(=O)/C=C\c1ccccc1`: the activity, negative = inhibition was 0.0238% [at 11.4 µM] (inactive).

Regarding `C#CCn1c(=O)c2c(ncn2C)n(C)c1=O`, the AC50 result is “inactive”. Still for that read-out and setting: the same measure for `CCOc1cc(/C=N/NC(=O)COc2cccc(C)c2)ccc1OC(=O)c1cccs1`: 11200 nM (active). For `CCOc1cc(C2CC(=O)c3c(ccc4ccccc34)N2)ccc1O` (stereo unspecified), the AC50 entry was “inactive”. As for `Cc1nc2ncnn2c(C)c1CCC(=O)NCCC1=CCCCC1`, the AC50 entry was “inactive”.

As to `O=C(O)/C=C1\NC(=O)c2ccccc21`, the AC50 entry is “inactive”. Still for that read-out and setting: the same measure for `C=CCn1c(SCC(=O)Nc2c(C)n(C)n(-c3ccccc3)c2=O)nc2sc(C)c(-c3ccccc3)c2c1=O`: “inactive”; for `COc1ccc(CNC(=O)Cc2csc(Nc3nc(=S)[nH]c4ccccc34)n2)cc1`: 4470 nM (active). For `FC(F)(F)c1ccccc1-c1nc(N2CCNCC2)c2ccccc2n1`, the AC50 was 10000 nM (active). Turning to `N#Cc1ccc(CN2CC3(CCN(C(=O)c4cc(C(F)(F)F)cc(C(F)(F)F)c4)CC3)C2)cc1`, the AC50 result was “inactive”. Same read-out and setting: the value for `O=C(N/N=C/c1c(Nc2cccc(C(F)(F)F)c2)nc2ccccn2c1=O)c1ccccc1` was 2820 nM (active); that for `NCC[C@H]1CCC[C@H](CCN)N1` was “inactive”. Take `CCCCOC(=O)c1cc2c(cn1)[nH]c1ccccc12`: the AC50 is 158 nM (active).

As to `Cc1ccccc1[C@@H](OCCN(C)C)c1ccccc1`, the AC50 entry was “inactive”. Same read-out and setting: the value for `COc1ccc(-c2csc(NC(=O)CCn3cnc4ccccc4c3=O)n2)cc1OC` was “inactive”; that for `Cc1nc2cnc(N(C)C)nc2n(-c2ccccc2)c1=O` was 2000 nM (active). `CCn1c(SCc2ccc(C)cc2)nnc1-c1nn(-c2ccccc2)ccc1=O`: the AC50 result was “inactive”. For the compound `CCc1cc2c(NCCO)ncnc2s1`, the AC50 is 6310 nM (active). The same measure, in the same setting: the same measure for `CCc1cc2c(NCc3ccco3)ncnc2s1`: 2510 nM (active); for `FC(F)(F)c1ccccc1-c1nccc(N2CCNCC2)n1`: 10000 nM (active); for `CN1CCN(c2nc(-c3ccccc3C(F)(F)F)nc3ccccc23)CC1`: 10000 nM (active). `O=c1c(-c2cccs2)nc2cncnc2n1Cc1ccc(F)cc1`: the AC50 was 2510 nM (active). The same measure, in the same setting: the value for `O=c1c(-c2cccs2)nc2cncnc2n1Cc1ccccc1` was 2510 nM (active).

In the case of `O=C(O)c1ccccc1CN1CCC[C@@H](C(=O)O)C1`, the activity, negative = inhibition was -5.22% [at 11.4 µM] (inactive).

As for `CCCCn1c(SCC(=O)N2CCCC2)nc2c1c(=O)n(C)c(=O)n2C`, the AC50 result is “inactive”. On to `Cc1noc(C)c1C(=O)N1CCC2(CCN(Cc3ccncc3)CC2)CC1`, for which the AC50 entry is “inactive”.

For `CN1CCN(c2ccc([N+](=O)[O-])cc2C(=O)N2CCOCC2)CC1`, the AC50 result is “inactive”.

These data come from PubChem BioAssay AID1851 (National Center for Advancing Translational Sciences (NCATS), 2009).
